Data taken from PubChem BioAssay (NCI).
About 79,000 compounds went through this panel and 15% of them were active in at least one assay; those are over-represented in the sample as a whole. Activity calls are given as the source filed them. No stated cut-off is given here; in the data, active means growth inhibition above about 70%; inactive means the rest. *1 amine or outer side, *2 acyl side, *3 side chain or, on linkers, in order; H or OH if unused. Where a SMILES comes first, the peptide text is derived from it. Bridges are numbered along the chain shown (N, C = ends). Roman numbers before positions name the chains, in order. [ ]: non-standard residue; d: D form. Actinocin(1to9) = Cc1c2oc3c(C)ccc(C(=O)[*:2])c3nc-2c(C(=O)[*:1])c(N)c1=O; NMeY = CN[CH](Cc1ccc(O)cc1)C(=O)O; Sar = CNCC(=O)O

Experiments:
[1] = NCI Yeast Anticancer Drug Screen. Data for the rad50 strain (AID 155);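 further: 0% = growth of vehicle-only cultures of the same strain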; settings: S. cerevisiae rad50 strain growth inhibition; at 50.0 µM; stronger effect = higher value
Summary of the method: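 Compounds were tested on a yeast strain with an engineered DNA damage repair alteration; the reported value is growth inhibition normalised to vehicle treatment.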

[2] = NCI Yeast Anticancer Drug Screen. Data for the mec2-1 strain (AID 157); settings: S. cerevisiae mec2-1 strain, at 50.0 µM, stronger effect = higher value
Summary of the method: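 Strain: mec2-1 (DNA repair/cell cycle alteration). Compound exposure, then growth measured; inhibition expressed relative to vehicle.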

[3] = NCI Yeast Anticancer Drug Screen. Data for the sgs1 mgt1 strain (AID 161);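 further: 0% = growth of cultures given vehicle only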; settings: S. cerevisiae sgs1 mgt1 strain, at 50.0 µM, stronger effect = higher value
Summary of the method: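 Mutant yeast exposed to compound; growth scored against vehicle-only wells.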

[4] = NCI Yeast Anticancer Drug Screen. Data for the cln2 rad14 strain (AID 165);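 further: 0% = growth equal to vehicle treated cultures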; settings: S. cerevisiae cln2 rad14 strain, at 50.0 µM, stronger effect = higher value
Summary of the method: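 Compounds are applied to the cln2 rad14 yeast strain, and growth is then compared with that of vehicle-treated cultures to give inhibition.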

[5] = NCI Yeast Anticancer Drug Screen. Data for the bub3 strain (AID 167); settings: S. cerevisiae bub3 mutant strain, at 50.0 µM, stronger effect = higher value
Summary of the method: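 Growth of a checkpoint-deficient yeast mutant is measured after compound exposure. Values represent inhibition relative to vehicle.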

[6] = NCI Yeast Anticancer Drug Screen. Data for the mlh1 rad18 strain (AID 175); settings: S. cerevisiae mlh1 rad18 strain growth inhibition; at 50.0 µM; stronger effect = higher value
Summary of the method: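 Read-out is yeast growth inhibition, calculated against vehicle-only controls. The compound was applied to a strain engineered with DNA damage repair alterations.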

Measured: growth inhibition

C/C=C\CCCCCCCCCCCCCCCC
inactive: [1] -1.15% | [2] -12.1% | [3] -0.6% | [4] 13.4% | [5] -6.9% | [6] 16.8%

CC(=O)Oc1ccc2c(c1)Cc1cc([N+](=O)[O-])ccc1-2
inactive: [1] 8.45% | [2] 14.2% | [3] 14.9% | [4] -9.5% | [5] 32.7% | [6] 20.6%

Cc1onc2c1c(=O)n(C)c(=O)n2C
inactive: [1] -6.25% | [2] -1.95% | [3] -3.55% | [4] -20.1% | [5] -7.45% | [6] -2.25%

CCOC(=O)COC(=O)CCc1ccccc1
inactive: [1] 0.3% | [2] -39.6% | [3] -5% | [4] -36.8% | [5] -12.9% | [6] 0.45%

COc1ccc(CC2C(=O)OC(C)C(NC(=O)c3c4nc5c(C(=O)NC6C(=O)NC(C(C)C)C(=O)N7CCCC7C(=O)N(C)CC(=O)N(C)C(Cc7ccc(OC)cc7)C(=O)OC6C)ccc(C)c5oc-4c(C)c(=O)c3N)C(=O)NC(C(C)C)C(=O)N3CCCC3C(=O)N(C)CC(=O)N2C)cc1 (centres undefined) (I: TVP[Sar][NMeY](Me) / II: TVP[Sar][NMeY](Me); ester I:1-I:C, II:1-II:C; linker I:N-II:N via Actinocin(1to9); configuration not given here)
inactive: [1] -3% | [2] -3.65% | [3] -26.1% | [4] 8.5% | [5] -25.8% | [6] -24.7%

COc1ccc(C2=NCCO2)cc1N
inactive: [1] 3.6% | [2] 0.45% | [3] -13.7% | [4] -5.5% | [5] 4.35% | [6] 11.4%

COc1ccc(OC)c(NC(=O)NN(C)C)c1
inactive: [1] -31.4% | [2] -38.8% | [3] -2.25% | [4] 7.95% | [5] -21.1% | [6] -21.6%

Cc1ccc2c(Nc3ccc(NS(C)(=O)=O)cc3C)c3ccccc3nc2c1
inactive: [1] 42.4% | [2] -27.4% | [3] 6.2% | [4] 4.2% | [5] 4.25% | [6] -23.5%

CN(C)C(=O)NNC(=O)N(C)C
inactive: [1] 1.75% | [2] 20.5% | [3] 12.8% | [4] -22.5% | [5] 6.85% | [6] -0.7%

CCOC(=O)c1c(C(=O)Nc2ccccc2)c(-c2ccccc2)n(NC(N)=O)c1C
inactive: [1] 5.25% | [2] 5.95% | [3] 0.5% | [4] -2.4% | [5] 0.85% | [6] 2.95%

COc1ccccc1NC(=O)Nc1ccccc1
inactive: [1] 1.9% | [2] -4.3% | [3] 3.7% | [4] -23.5% | [5] -4.65% | [6] 0.3%

COCCCN1CC(=O)N2Cc3ccccc3CN2C(=O)C1
inactive: [1] -9.15% | [2] -13% | [3] -15.2% | [4] -3.6% | [5] 2.95% | [6] -4.6%

CC(=N\N=C(N)N)/C(N=Nc1ccc(S(N)(=O)=O)cc1)=N\N=C(N)N
inactive: [1] -0.75% | [2] 5.55% | [3] 19.4% | [4] -45.6% | [5] -0.55% | [6] 21.3%

Clc1ccc2c(c1)[nH]c1c2nc2sccn21
inactive: [1] -7.25% | [2] -14.7% | [3] -0.3% | [4] 1.15% | [5] -12.9% | [6] -10.1%

Cc1c(C)n(C)c(=S)n(C)c1=S
inactive: [1] 4.95% | [2] 4.15% | [3] 5.8% | [4] 31.6% | [5] 1.85% | [6] 8.65%

O=C1c2ccccc2C(=O)c2c(NCCNC(=O)C3CCCN3)ccc(NCCNC(=O)C3CCCN3)c21 (centres undefined)
inactive: [1] -1.25% | [2] -11.7% | [3] 21.8% | [4] 3.4% | [5] -3.7% | [6] -85.5%

NC(N)=NCCS(=O)(=O)O
inactive: [1] 5.8% | [2] 7.35% | [3] -2% | [4] 9.1% | [5] -2.35% | [6] 20.4%

Cc1ccc(O)c(C(C)C)c1
inactive: [1] -26.4% | [2] -48.8% | [3] -34.4% | [4] -16.1% | [5] -40.2% | [6] -8.6%

CSC1=C(C#N)C(=O)N(c2ccc(C)cc2)C(=O)C1C#N (centres undefined)
inactive: [1] 26.1% | [2] 12.2% | [3] 31.1% | [4] 24.4% | [5] 5.5% | [6] 20.3%

CCOc1ccc2nc(NC(=O)C(=O)C3C(=O)C(CC4C(=O)c5ccccc5C4=O)C(=O)CC3(C)C)sc2c1 (centres undefined)
inactive: [1] 31.4% | [2] -1.1% | [3] 14.3% | [4] -29.8% | [5] -29.4% | [6] 8.9%

O=C(Nc1cccc(Cl)c1Cl)Oc1ccc(Cl)cc1C(=O)c1ccccc1
inactive: [1] -7.8% | [2] -1% | [3] -17.1% | [4] 4.5% | [5] -12.9% | [6] -27.4%

CCOC(=O)C1=C(O)C(=O)c2ccoc2C1=O
inactive: [1] -52.9% | [2] -35.2% | [3] -58% | [4] -7.15% | [5] -32.5% | [6] -32%

Nc1ncnc(N)c1NC(=O)c1cccc(F)c1
inactive: [1] 0.15% | [2] -1.3% | [3] -3.7% | [4] -39.2% | [5] -8.35% | [6] 1.5%

Cc1c(-c2ccccc2)nnn1-c1ccc(F)cc1F
inactive: [1] 1.7% | [2] -28.8% | [3] 13.4% | [4] -10.6% | [5] 20.8% | [6] -9.35%

COc1ccccc1/C=N/Nc1nnc2c3ccccc3c3ncccc3c2n1
inactive: [1] -28.8% | [2] -45.8% | [3] -22.5% | [4] -10.8% | [5] -8.55% | [6] -34%

COC(=O)Nc1c2ccccc2c(NC(=O)OC)c2ccccc12
inactive: [1] -7.15% | [2] 13% | [3] 19.7% | [4] -88.8% | [5] 23.1% | [6] 0.75%

O=C(c1ccccc1CO)N1CCCCC1
inactive: [1] 10.8% | [2] 2.2% | [3] -1.55% | [4] -69% | [5] -9.2% | [6] -20.4%

O=[N+]([O-])c1cccc(/C=C/COc2ccccc2)c1
inactive: [1] -1.35% | [2] -10.4% | [3] -10.8% | [4] -48.7% | [5] 10.6% | [6] -18.9%

COC1(OC)CCCCCCCCC(OC)(OC)CCCCCCCC1
inactive: [1] 7.5% | [2] -18.4% | [3] -10.4% | [4] 13% | [5] 16.2% | [6] -8.2%

O=C(O)Cc1ccc2ccccc2c1
inactive: [1] 6.3% | [2] 13.2% | [3] 20.6% | [4] 3.6% | [5] 0.45% | [6] 48%

CC(Br)CNC(=O)c1ccc([N+](=O)[O-])cc1 (centres undefined)
inactive: [1] -0.65% | [2] 17.3% | [3] 3.6% | [4] -4.35% | [5] 9.75% | [6] 13.3%

CCC(=O)OC(OC(=O)CC)c1ccc2c(c1)OCO2
inactive: [1] -4.6% | [2] 0.7% | [3] 4.45% | [4] -18.9% | [5] 7.75% | [6] -1%

COc1ccc(OC)c(Cc2ccc(NC(C)=O)cc2)c1
inactive: [1] 4.75% | [2] -2.15% | [3] 3.3% | [4] -38.2% | [5] -0.75% | [6] -2.65%

Cc1ccccc1N(CCC#N)C1=NN(C(=O)CC(=O)Nc2ccccc2)C(c2ccccc2)C1 (centres undefined)
inactive: [1] 3% | [2] 1% | [3] 12.1% | [4] 11.7% | [5] 0.85% | [6] -7.2%

CC(CO)N1CCCCCC1 (centres undefined)
inactive: [1] -20.4% | [2] -15.7% | [3] 5.9% | [4] -17.7% | [5] 10.7% | [6] -9%

COc1ccc(-c2coc3cc(O)cc(O)c3c2=O)cc1
inactive: [1] 36.6% | [2] 22.6% | [3] 59.4% | [4] 31.7% | [5] 58.4% | [6] 62.9%

O=C(O)c1ccc(C2C3C=CC(C3)C2[N+](=O)[O-])cc1 (centres undefined)
inactive: [1] 6.15% | [2] -18.8% | [3] -20.2% | [4] 5.85% | [5] -12.5% | [6] -35.5%

O=S1(=O)NC(=NC2CCCC2)c2ccccc21
inactive: [1] 0.7% | [2] -12.4% | [3] -3.55% | [4] -35.8% | [5] -7.75% | [6] 1.15%

N#C/C(=C\c1ccc2ccccc2c1)c1ccccc1
inactive: [1] 37.9% | [2] 14.9% | [3] 12.8% | [4] 17% | [5] 25.7% | [6] 52%
